Assay results as given in the supplement of paper PMC8728848.
Shown is part of a subset that was picked to be rich in the strongest signals.

Tests used:
Test in all cases: glycan array binding signal (z-score within array); higher = stronger binding
Details in all cases: glycan notation: IUPAC condensed, linker removed
[1] = target: Fuc(a1-2)Gal(b1-3)GalNAc(a1-3)[Fuc(a1-2)]Gal(b1-4)Glc
Method in brief: (§1)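 Glycan array binding is given as a within-array Z-score, which can be read as non-binding when negative. The arrays, 3228 of them, came from the Consortium for Functional Glycomics database and were retained only where the protein sequence was available. Z-scores were averaged across arrays of the same protein sequence at different concentrations or buffers and across linkers.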

[2] = target: Fuc(a1-2)Gal(b1-3)GlcNAc(b1-3)Gal(b1-4)Glc
Method in brief: as §1

[3] = target: Fuc(a1-2)Gal(b1-3)[Fuc(a1-4)]GlcNAc(b1-3)[Fuc(a1-3)[Gal(b1-4)]GlcNAc(b1-6)]Gal(b1-4)Glc
Method in brief: as §1

[4] = target: Fuc(a1-2)Gal(b1-4)GlcNAc(b1-2)Man
Method in brief: as §1

[5] = target: Fuc(a1-2)Gal(b1-4)GlcNAc(b1-2)Man(a1-3)[Fuc(a1-2)Gal(b1-4)GlcNAc(b1-2)Man(a1-6)]Man(b1-4)GlcNAc(b1-4)[Fuc(a1-6)]GlcNAc
Method in brief: as §1

[6] = target: Fuc(a1-2)Gal(b1-4)GlcNAc(b1-3)[Fuc(a1-2)Gal(b1-4)GlcNAc(b1-6)]GalNAc
Method in brief: as §1

[7] = target: Fuc(a1-2)Gal(b1-4)[Fuc(a1-3)]GlcNAc(b1-3)Gal(b1-4)[Fuc(a1-3)]GlcNAc
Method in brief: as §1

[8] = target: Fuc(a1-2)Gal6S(b1-3)GlcNAc6S
Method in brief: as §1

[9] = target: Fuc(a1-2)[GalNAc(a1-3)]Gal(b1-3)GlcNAc(b1-2)Man(a1-3)[Fuc(a1-2)[GalNAc(a1-3)]Gal(b1-3)GlcNAc(b1-2)Man(a1-6)]Man(b1-4)GlcNAc(b1-4)[Fuc(a1-6)]GlcNAc
Method in brief: as §1

[10] = target: Fuc(a1-2)[GalNAc(a1-3)]Gal(b1-3)GlcNAc(b1-3)GalNAc
Method in brief: as §1

[11] = target: Fuc(a1-2)[GalNAc(a1-3)]Gal(b1-4)GlcNAc(b1-2)Man(a1-3)[Fuc(a1-2)[GalNAc(a1-3)]Gal(b1-4)GlcNAc(b1-2)Man(a1-6)]Man(b1-4)GlcNAc(b1-4)[Fuc(a1-6)]GlcNAc
Method in brief: as §1

[12] = target: Fuc(a1-3)[Gal(b1-4)]GlcNAc(b1-2)Man(a1-3)[Fuc(a1-3)[Gal(b1-4)]GlcNAc(b1-2)Man(a1-6)]Man(b1-4)GlcNAc(b1-4)[Fuc(a1-6)]GlcNAc
Method in brief: as §1

[13] = target: Fuc(a1-3)[GalNAc3S(b1-4)]GlcNAc
Method in brief: as §1

[14] = target: Gal(a1-3)Gal(b1-3)[Fuc(a1-4)]GlcNAc(b1-2)Man(a1-3)[Gal(a1-3)Gal(b1-3)[Fuc(a1-4)]GlcNAc(b1-2)Man(a1-6)]Man(b1-4)GlcNAc(b1-4)GlcNAc
Method in brief: as §1

Gal(a1-3)Gal(b1-4)Glc = target: Gal(a1-3)Gal(b1-4)Glc
Method in brief: as §1

[15] = target: Gal(a1-3)Gal(b1-4)[Fuc(a1-3)]GlcNAc
Method in brief: as §1

Gal(a1-4)Gal(b1-4)GlcNAc = target: Gal(a1-4)Gal(b1-4)GlcNAc
Method in brief: as §1

Gal(b1-2)Gal = target: Gal(b1-2)Gal
Method in brief: as §1

[16] = target: Gal(b1-3)GalNAc(a1-3)[Fuc(a1-2)]Gal(b1-4)GlcNAc
Method in brief: as §1

[17] = target: Gal(b1-3)GlcNAc(a1-3)Gal(b1-4)GlcNAc
Method in brief: as §1

[18] = target: Gal(b1-3)GlcNAc(b1-3)Gal(b1-3)GlcNAc
Method in brief: as §1

[19] = target: Gal(b1-3)[Fuc(a1-4)]GlcNAc(b1-2)Man(a1-3)[Gal(b1-3)[Fuc(a1-4)]GlcNAc(b1-2)Man(a1-6)]Man(b1-4)GlcNAc(b1-4)[Fuc(a1-6)]GlcNAc
Method in brief: as §1

Gal(b1-4)GlcNAc(b1-2)Man = target: Gal(b1-4)GlcNAc(b1-2)Man
Method in brief: as §1

Gal3S6S(b1-4)GlcNAc = target: Gal3S6S(b1-4)GlcNAc
Method in brief: as §1

Gal6S(b1-4)Glc = target: Gal6S(b1-4)Glc
Method in brief: as §1

[20] = target: GlcNAc(a1-4)Gal(b1-4)GlcNAc(b1-3)Gal(b1-4)[Fuc(a1-3)]GlcNAc(b1-3)Gal(b1-4)[Fuc(a1-3)]GlcNAc
Method in brief: as §1

[21] = target: GlcNAc(b1-2)Man(a1-3)[GlcNAc(b1-4)][GlcNAc(b1-2)Man(a1-6)]Man(b1-4)GlcNAc(b1-4)GlcNAc
Method in brief: as §1

GlcNAc(b1-3)Gal = target: GlcNAc(b1-3)Gal
Method in brief: as §1

[22] = target: Kdn(a2-3)Gal(b1-4)[Fuc(a1-3)]GlcNAc
Method in brief: as §1

[23] = target: Man(a1-2)Man(a1-2)Man(a1-3)Man
Method in brief: as §1

B1: StcE (Escherichia coli), O82882.2 (protein)
chain: ADNNSAIYFNTSQPINDLQGSLAAEVKFAQSQILPAHPKEGDSQPHLTSLRKSLLLVRPVKADDKTPVQVEARDDNNKILGTLTLYPPSSLPDTIYHLDGVPEGGIDFTPHNGTKKIINTVAEVNKLSDASGSSIHSHLTNNALVEIHTANGRWVRDIYLPQGPDLEGKMVRFVSSAGYSSTVFYGDRKVTLSVGNTLLFKYVNGQWFRSGELENNRITYAQHIWSAELPAHWIVPGLNLVIKQGNLSGRLNDIKIGAPGELLLHTIDIGMLTTPRDRFDFAKDKEAHREYFQTIPVSRMIVNNYAPLHLKEVMLPTGELLTDMDPGNGGWHSGTMRQRIGKELVSHGIDNANYGLNSTAGLGENSHPYVVAQLAAHNSRGNYANGIQVHGGSGGGGIVTLDSTLGNEFSHEVGHNYGLGHYVDGFKGSVHRSAENNNSTWGWDGDKKRFIPNFYPSQTNEKSCLNNQCQEPFDGHKFGFDAMAGGSPFSAANRFTMYTPNSSAIIQRFFENKAVFDSRSSTGFSKWNADTQEMEPYEHTIDRAEQITASVNELSESKMAELMAEYAVVKVHMWNGNWTRNIYIPTASADNRGSILTINHEAGYNSYLFINGDEKVVSQGYKKSFVSDGQFWKERDVVDTREARKPEQFGVPVTTLVGYYDPEGTLSSYIYPAMYGAYGFTYSDDSQNLSDNDCQLQVDTKEGQLRFRLANHRANNTVMNKFHINVPTESQPTQATLVCNNKILDTKSLTPAPEGLTYTVNGQALPAKENEGCIVSVNSGKRYCLPVGQRSGYSLPDWIVGQEVYVDSGAKAKVLLSDWDNLSYNRIGEFVGNVNPADMKKVKAWNGQYLDFSKPRSMRVVYK
glycan array binding signal (z-score) [1]: -0.142 | glycan array binding signal (z-score) [2]: -0.144 | glycan array binding signal (z-score) [3]: -0.147 | glycan array binding signal (z-score) [4]: -0.132 | glycan array binding signal (z-score) [5]: 1.14 | glycan array binding signal (z-score) [6]: 2.85 | glycan array binding signal (z-score) [7]: -0.122 | glycan array binding signal (z-score) [8]: 5.23 | glycan array binding signal (z-score) [9]: 0.015 | glycan array binding signal (z-score) [10]: -0.096 | glycan array binding signal (z-score) [11]: -0.164 | glycan array binding signal (z-score) [12]: -0.117 | glycan array binding signal (z-score) [13]: -0.164 | glycan array binding signal (z-score) [14]: 4.13 | glycan array binding signal (z-score) (Gal(a1-3)Gal(b1-4)Glc): -0.25 | glycan array binding signal (z-score) [15]: 0.116 | glycan array binding signal (z-score) (Gal(a1-4)Gal(b1-4)GlcNAc): -0.215 | glycan array binding signal (z-score) (Gal(b1-2)Gal): 0.601 | glycan array binding signal (z-score) [16]: -0.17 | glycan array binding signal (z-score) [17]: -0.109 | glycan array binding signal (z-score) [18]: -0.142 | glycan array binding signal (z-score) [19]: 4.66 | glycan array binding signal (z-score) (Gal(b1-4)GlcNAc(b1-2)Man): -0.167 | glycan array binding signal (z-score) (Gal3S6S(b1-4)GlcNAc): -0.175 | glycan array binding signal (z-score) (Gal6S(b1-4)Glc): 0.013 | glycan array binding signal (z-score) [20]: 3.96 | glycan array binding signal (z-score) [21]: -0.167 | glycan array binding signal (z-score) (GlcNAc(b1-3)Gal): 0.13 | glycan array binding signal (z-score) [22]: -0.152 | glycan array binding signal (z-score) [23]: -0.442
